Assay results reported in the supplement of paper PMC10670038.
Structures can show the parent of a compound that is named as a salt. ± gives the standard deviation of the averaged measurements. In all, about 2,000 compounds were measured (“relative cell viability vs DMSO, compound + 0.2 uM CuET”: median about 1, lowest 2% from about 0.25 on). This is one part of a sample in which the lowest values are shown more often than they occur.

system: TE10; assay: relative cell viability vs DMSO, compound + 0.2 uM CuET (fraction); TE10 is an esophageal squamous carcinoma line; higher = less cytotoxic; conditions: 2 µM; co-treatment: CuET (bis(diethyldithiocarbamate)copper) 0.2 uM; 48 h
Protocol: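 TE10 ESCC cells (1,000/well, 384-well plates) were treated with Selleck bioactive library compounds at 2 uM combined with 0.2 uM CuET (copper diethyldithiocarbamate) for 48 h. Viability was read by CellTiter-Glo and expressed relative to DMSO wells. Two technical replicates (A, B).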

Structure (SMILES)	relative cell viability
CC1=C(O)C(=O)C=C2C1=CC=C1[C@@]2(C)CC[C@@]2(C)[C@@H]3C[C@](C)(C(=O)O)CC[C@]3(C)CC[C@]12C [Celastrol]	0.154 ± 0.0064
CCN1CCN(C(=O)Cc2ccc(Nc3ncc(F)c(Nc4ccc(C(=O)Nc5ccccc5Cl)cc4)n3)cc2)CC1 [Aurora A Inhibitor I]	0.182 ± 0.01
NCC(O)c1ccc(O)cc1 (racemic) [(+,-)-Octopamine HCl]	0.697 ± 0.56
CC(=O)OC12COC1CC(O)C1(C)C(=O)C(O)C3=C(C)C(O)CC(O)(C(OC(=O)c4ccccc4)C21)C3(C)C (stereo not given) [10-Deacetylbaccatin-III]	0.849 ± 0.011
N#CC(C#N)=Cc1ccc(O)c(O)c1	0.937 ± 0.14
C[C@@H]1CC[C@H]2[C@@H](C)C(=O)O[C@@H]3O[C@@]4(C)CC[C@@H]1[C@]32OO4 [Artemisinin]	1.08 ± 0.11
C=C[C@H]1CN2CC[C@H]1C[C@H]2[C@H](O)c1ccnc2ccccc12 [Cinchonidine]	1.03 ± 0.057
O=c1cccc2n1C[C@@H]1CNC[C@H]2C1 [Cytisine]	1.07 ± 0.033
CC(C)=CCC[C@]1(C)C=Cc2c(O)c3c(c(CC=C(C)C)c2O1)O[C@]12C(=C[C@@H]4C[C@H]1C(C)(C)O[C@@]2(C/C=C(/C)C(=O)O)C4=O)C3=O [Gambogic Acid]	0.2853 ± 0.00092
Cc1cc(C(=O)CN2CCCC2)c(C)n1-c1ccc(F)cc1	0.959 ± 0.085
